{
  "source": "paper PMC8384837",
  "about": "“Expanding the binding specificity for RNA recognition by a PUF domain”",
  "assay_in_all_cases": "yeast three-hybrid, YBZ-1, SC-Leu-His + 0.5 mM 3-AT, 4 days",
  "conditions_in_all_cases": "tags: N-Gal4 AD-HA kept; label: inside an RPR1-promoter hybrid RNA with tandem MS2 sites; ssRNA",
  "key": {"PUM1 PUF domain R5-MRR": {"molecular_target": "PUM1 PUF domain R5-MRR (Homo sapiens, UniProt Q14671 828-1176, C1007M;Q1011R)", "summary_of_the_method": "(§1)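 A centromeric plasmid in strain YBZ-1 co-expressed Pumilio-1 PUF domain libraries, randomized at the three base-contacting residues of each repeat, with matching RNA elements; the strain carries a LexA–MS2 coat fusion and a HIS3 reporter. After four days on SC-Leu (input) or SC-Leu-His + 0.5 mM 3-AT (selection), the repeat regions were PCR-amplified and Illumina-sequenced. The interaction score is the log change in variant frequency from input to selection, using log2 and a pseudocount of 1 where absent.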"}, "PUM1 PUF domain R5-TSR": {"molecular_target": "PUM1 PUF domain R5-TSR (Homo sapiens, UniProt Q14671 828-1176, C1007T;R1008S;Q1011R)", "summary_of_the_method": "as §1"}, "PUM1 PUF domain R5-QQR": {"molecular_target": "PUM1 PUF domain R5-QQR (Homo sapiens, UniProt Q14671 828-1176, C1007Q;R1008Q;Q1011R)", "summary_of_the_method": "as §1"}, "PUM1 PUF domain R5-RKI": {"molecular_target": "PUM1 PUF domain R5-RKI (Homo sapiens, UniProt Q14671 828-1176, C1007R;R1008K;Q1011I)", "summary_of_the_method": "as §1"}, "PUM1 PUF domain R3-EFL": {"molecular_target": "PUM1 PUF domain R3-EFL (Homo sapiens, UniProt Q14671 828-1176, C935E;R936F;Q939L)", "summary_of_the_method": "as §1"}, "PUM1 PUF domain R6-FYS": {"molecular_target": "T1, PUM1 PUF domain R6-FYS (Homo sapiens, UniProt Q14671 828-1176, N1043F;Q1047S)", "T1 sequence": "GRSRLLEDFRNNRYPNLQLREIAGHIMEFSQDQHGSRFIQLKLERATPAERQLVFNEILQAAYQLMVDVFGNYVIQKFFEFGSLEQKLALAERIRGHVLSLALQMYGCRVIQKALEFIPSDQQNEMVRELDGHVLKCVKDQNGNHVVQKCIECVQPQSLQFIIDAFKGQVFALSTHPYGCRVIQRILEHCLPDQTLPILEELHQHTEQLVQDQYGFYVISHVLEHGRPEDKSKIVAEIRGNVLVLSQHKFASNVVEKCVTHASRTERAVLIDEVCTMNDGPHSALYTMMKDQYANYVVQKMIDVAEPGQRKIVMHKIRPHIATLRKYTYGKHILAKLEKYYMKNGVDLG", "summary_of_the_method": "as §1"}, "PUM1 PUF domain R6-GYR": {"molecular_target": "T2, PUM1 PUF domain R6-GYR (Homo sapiens, UniProt Q14671 828-1176, N1043G;Q1047R)", "T2 sequence": "T1 sequence with F216G, S220R", "summary_of_the_method": "as §1"}, "PUM1 PUF domain R1-YSR": {"molecular_target": "PUM1 PUF domain R1-YSR (Homo sapiens, UniProt Q14671 828-1176, S863Y;R864S;Q867R)", "summary_of_the_method": "as §1"}, "PUM1 PUF domain R5-CQR": {"molecular_target": "PUM1 PUF domain R5-CQR (Homo sapiens, UniProt Q14671 828-1176, R1008Q;Q1011R)", "summary_of_the_method": "as §1"}, "PUM1 PUF domain R2-LFC": {"molecular_target": "PUM1 PUF domain R2-LFC (Homo sapiens, UniProt Q14671 828-1176, N899L;Y900F;Q903C)", "summary_of_the_method": "as §1"}, "PUM1 PUF domain R3-IWS": {"molecular_target": "PUM1 PUF domain R3-IWS (Homo sapiens, UniProt Q14671 828-1176, C935I;R936W;Q939S)", "summary_of_the_method": "as §1"}, "PUM1 PUF domain R3-PWH": {"molecular_target": "PUM1 PUF domain R3-PWH (Homo sapiens, UniProt Q14671 828-1176, C935P;R936W;Q939H)", "summary_of_the_method": "as §1"}, "PUM1 PUF domain R3-RNE": {"molecular_target": "PUM1 PUF domain R3-RNE (Homo sapiens, UniProt Q14671 828-1176, C935R;R936N;Q939E)", "summary_of_the_method": "as §1"}, "PUM1 PUF domain R3-RVS": {"molecular_target": "PUM1 PUF domain R3-RVS (Homo sapiens, UniProt Q14671 828-1176, C935R;R936V;Q939S)", "summary_of_the_method": "as §1"}, "PUM1 PUF domain R8-IFR": {"molecular_target": "PUM1 PUF domain R8-IFR (Homo sapiens, UniProt Q14671 828-1176, N1122I;Y1123F;Q1126R)", "summary_of_the_method": "as §1"}, "PUM1 PUF domain R6-NHR": {"molecular_target": "T3, PUM1 PUF domain R6-NHR (Homo sapiens, UniProt Q14671 828-1176, Y1044H;Q1047R)", "T3 sequence": "T1 sequence with F216N, Y217H, S220R", "summary_of_the_method": "as §1"}, "PUM1 PUF domain R4-WSR": {"molecular_target": "PUM1 PUF domain R4-WSR (Homo sapiens, UniProt Q14671 828-1176, N971W;H972S;Q975R)", "summary_of_the_method": "as §1"}, "PUM1 PUF domain R4-CNI": {"molecular_target": "PUM1 PUF domain R4-CNI (Homo sapiens, UniProt Q14671 828-1176, N971C;H972N;Q975I)", "summary_of_the_method": "as §1"}},
  "note": "Substitutions are numbered along the chain they refer to.",
  "data": [
    {"sequence": "GGCUAGAACUAGUGGAUCCCCCGGCGCCCGGCGGCUCGAGCCCGGGUAAGUGUCAAUAGUCUGCAUGCCGCCGGGCGCCAUGCCUGCAGGUCGACUCUAGAAAACAUG", "values": [
      {"measurement": "binding signal", "setting": "PUM1 PUF domain R5-MRR", "value": "4.14 log2 enrichment (interaction score)"},
      {"measurement": "binding signal", "setting": "PUM1 PUF domain R5-TSR", "value": "5.55 log2 enrichment (interaction score)"},
      {"measurement": "binding signal", "setting": "PUM1 PUF domain R5-QQR", "value": "6.22 log2 enrichment (interaction score)"},
      {"measurement": "binding signal", "setting": "PUM1 PUF domain R5-RKI", "value": "3.24 log2 enrichment (interaction score)"}
    ]},
    {"sequence": "GGCUAGAACUAGUGGAUCCCCCGGCGCCCGGCGGCUCGAGCCCGGGUAAGUGUAAAUAGUCUGCAUGCCGCCGGGCGCCAUGCCUGCAGGUCGACUCUAGAAAACAUG", "values": [
      {"measurement": "binding signal", "setting": "PUM1 PUF domain R5-MRR", "value": "1.43 log2 enrichment (interaction score)"},
      {"measurement": "binding signal", "setting": "PUM1 PUF domain R3-EFL", "value": "5.34 log2 enrichment (interaction score)"},
      {"measurement": "binding signal", "setting": "PUM1 PUF domain R6-FYS", "value": "2.53 log2 enrichment (interaction score)"},
      {"measurement": "binding signal", "setting": "PUM1 PUF domain R6-GYR", "value": "6.45 log2 enrichment (interaction score)"}
    ]},
    {"sequence": "GGCUAGAACUAGUGGAUCCCCCGGCGCCCGGCGGCUCGAGCCCGGGUAAGUGUAAAUCGUCUGCAUGCCGCCGGGCGCCAUGCCUGCAGGUCGACUCUAGAAAACAUG", "values": [
      {"measurement": "binding signal", "setting": "PUM1 PUF domain R1-YSR", "value": "4.84 log2 enrichment (interaction score)"}
    ]},
    {"sequence": "GGCUAGAACUAGUGGAUCCCCCGGCGCCCGGCGGCUCGAGCCCGGGUAAGUGUAAAUUGUCUGCAUGCCGCCGGGCGCCAUGCCUGCAGGUCGACUCUAGAAAACAUG", "values": [
      {"measurement": "binding signal", "setting": "PUM1 PUF domain R1-YSR", "value": "5.97 log2 enrichment (interaction score)"}
    ]},
    {"sequence": "GGCUAGAACUAGUGGAUCCCCCGGCGCCCGGCGGCUCGAGCCCGGGUAAGUGUUAAUAGUCUGCAUGCCGCCGGGCGCCAUGCCUGCAGGUCGACUCUAGAAAACAUG", "values": [
      {"measurement": "binding signal", "setting": "PUM1 PUF domain R5-CQR", "value": "3.55 log2 enrichment (interaction score)"}
    ]},
    {"sequence": "GGCUAGAACUAGUGGAUCCCCCGGCGCCCGGCGGCUCGAGCCCGGGUAAGUGUGAAUAGUCUGCAUGCCGCCGGGCGCCAUGCCUGCAGGUCGACUCUAGAAAACAUG", "values": [
      {"measurement": "binding signal", "setting": "PUM1 PUF domain R5-CQR", "value": "0.8 log2 enrichment (interaction score)"}
    ]},
    {"sequence": "GGCUAGAACUAGUGGAUCCCCCGGCGCCCGGCGGCUCGAGCCCGGGUAAGUGUAAAAAGUCUGCAUGCCGCCGGGCGCCAUGCCUGCAGGUCGACUCUAGAAAACAUG", "values": [
      {"measurement": "binding signal", "setting": "PUM1 PUF domain R2-LFC", "value": "3.16 log2 enrichment (interaction score)"}
    ]},
    {"sequence": "GGCUAGAACUAGUGGAUCCCCCGGCGCCCGGCGGCUCGAGCCCGGGUAAGUGUAAGUAGUCUGCAUGCCGCCGGGCGCCAUGCCUGCAGGUCGACUCUAGAAAACAUG", "values": [
      {"measurement": "binding signal", "setting": "PUM1 PUF domain R3-IWS", "value": "6.08 log2 enrichment (interaction score)"}
    ]},
    {"sequence": "GGCUAGAACUAGUGGAUCCCCCGGCGCCCGGCGGCUCGAGCCCGGGUAAGUGUAAUUAGUCUGCAUGCCGCCGGGCGCCAUGCCUGCAGGUCGACUCUAGAAAACAUG", "values": [
      {"measurement": "binding signal", "setting": "PUM1 PUF domain R3-PWH", "value": "4.06 log2 enrichment (interaction score)"},
      {"measurement": "binding signal", "setting": "PUM1 PUF domain R3-RNE", "value": "2.81 log2 enrichment (interaction score)"},
      {"measurement": "binding signal", "setting": "PUM1 PUF domain R3-EFL", "value": "2.29 log2 enrichment (interaction score)"},
      {"measurement": "binding signal", "setting": "PUM1 PUF domain R3-RVS", "value": "2.78 log2 enrichment (interaction score)"}
    ]},
    {"sequence": "GGCUAGAACUAGUGGAUCCCCCGGCGCCCGGCGGCUCGAGCCCGGGUAAGCGUAAAUAGUCUGCAUGCCGCCGGGCGCCAUGCCUGCAGGUCGACUCUAGAAAACAUG", "values": [
      {"measurement": "binding signal", "setting": "PUM1 PUF domain R8-IFR", "value": "4.56 log2 enrichment (interaction score)"}
    ]},
    {"sequence": "GGCUAGAACUAGUGGAUCCCCCGGCGCCCGGCGGCUCGAGCCCGGGUAAGUGCAAAUAGUCUGCAUGCCGCCGGGCGCCAUGCCUGCAGGUCGACUCUAGAAAACAUG", "values": [
      {"measurement": "binding signal", "setting": "PUM1 PUF domain R6-NHR", "value": "5.94 log2 enrichment (interaction score)"},
      {"measurement": "binding signal", "setting": "PUM1 PUF domain R6-GYR", "value": "5.76 log2 enrichment (interaction score)"}
    ]},
    {"sequence": "GGCUAGAACUAGUGGAUCCCCCGGCGCCCGGCGGCUCGAGCCCGGGUAAGUGUAUAUAGUCUGCAUGCCGCCGGGCGCCAUGCCUGCAGGUCGACUCUAGAAAACAUG", "values": [
      {"measurement": "binding signal", "setting": "PUM1 PUF domain R4-WSR", "value": "1.87 log2 enrichment (interaction score)"}
    ]},
    {"sequence": "GGCUAGAACUAGUGGAUCCCCCGGCGCCCGGCGGCUCGAGCCCGGGUAAGUGUACAUAGUCUGCAUGCCGCCGGGCGCCAUGCCUGCAGGUCGACUCUAGAAAACAUG", "values": [
      {"measurement": "binding signal", "setting": "PUM1 PUF domain R4-WSR", "value": "2.55 log2 enrichment (interaction score)"},
      {"measurement": "binding signal", "setting": "PUM1 PUF domain R4-CNI", "value": "3.63 log2 enrichment (interaction score)"}
    ]}
  ]
}
